About 410 targets per protein were measured; listed, in parts, are those with the strongest signals and a random draw of the rest.
How the values were obtained:
Test in all cases: glycan array binding signal (z-score within array); higher = stronger binding
Conditions in all cases: glycan notation: IUPAC condensed, linker removed
[1] = target: Fuc(a1-2)Gal(b1-3)[Fuc(a1-4)]GlcNAc(b1-2)Man(a1-3)[Fuc(a1-2)Gal(b1-3)[Fuc(a1-4)]GlcNAc(b1-2)Man(a1-6)]Man(b1-4)GlcNAc(b1-4)[Fuc(a1-6)]GlcNAc(b1-4)[Fuc(a1-6)]GlcNAc
How it was run: (§1)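 From the Consortium for Functional Glycomics database, 3228 arrays were curated, keeping only those whose protein sequence was available. Binding is given as a within-array Z-score averaged across arrays sharing a protein sequence and across linkers. Negative Z-scores can be read as non-binding.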

[2] = target: Fuc(a1-2)Gal(b1-4)GlcNAc(b1-2)Man
How it was run: as §1

[3] = target: Fuc(a1-2)Gal(b1-4)GlcNAc(b1-2)[Fuc(a1-2)Gal(b1-4)GlcNAc(b1-4)]Man(a1-3)[Fuc(a1-2)Gal(b1-4)GlcNAc(b1-2)Man(a1-6)]Man(b1-4)GlcNAc(b1-4)GlcNAc
How it was run: as §1

[4] = target: Fuc(a1-2)Gal(b1-4)[Fuc(a1-3)]GlcNAc
How it was run: as §1

[5] = target: Fuc(a1-2)Gal(b1-4)[Fuc(a1-3)]GlcNAc(b1-3)Gal(b1-4)[Fuc(a1-3)]GlcNAc(b1-3)Gal(b1-4)[Fuc(a1-3)]GlcNAc
How it was run: as §1

[6] = target: Fuc(a1-2)[Gal(a1-3)]Gal(b1-4)GlcNAc(b1-2)Man
How it was run: as §1

[7] = target: Fuc(a1-2)[GalNAc(a1-3)]Gal(b1-4)GlcNAc(b1-6)GalNAc
How it was run: as §1

[8] = target: Fuc(a1-3)[Gal(b1-4)]Glc6S
How it was run: as §1

[9] = target: Fuc(a1-3)[Gal(b1-4)]GlcNAc(b1-6)[Gal(b1-3)GlcNAc(b1-3)]Gal(b1-4)Glc
How it was run: as §1

Gal(a1-3)Gal(b1-3)GlcNAc = target: Gal(a1-3)Gal(b1-3)GlcNAc
How it was run: as §1

Gal(a1-3)GalNAc = target: Gal(a1-3)GalNAc
How it was run: as §1

[10] = target: Gal(b1-3)GlcNAc(a1-3)Gal(b1-4)GlcNAc
How it was run: as §1

[11] = target: Gal(b1-3)GlcNAc(b1-3)Gal(b1-4)GlcNAc(b1-2)[Gal(b1-3)GlcNAc(b1-3)Gal(b1-4)GlcNAc(b1-6)]Man(a1-6)[Gal(b1-3)GlcNAc(b1-3)Gal(b1-4)GlcNAc(b1-2)Man(a1-3)]Man(b1-4)GlcNAc(b1-4)[Fuc(a1-6)]GlcNAc
How it was run: as §1

Gal(b1-4)Glc = target: Gal(b1-4)Glc
How it was run: as §1

[12] = target: Gal(b1-4)GlcNAc(a1-6)Gal(b1-4)GlcNAc
How it was run: as §1

Gal(b1-4)GlcNAc(b1-2)Man = target: Gal(b1-4)GlcNAc(b1-2)Man
How it was run: as §1

[13] = target: Gal(b1-4)GlcNAc(b1-2)[Gal(b1-4)GlcNAc(b1-4)]Man(a1-3)[Gal(b1-4)GlcNAc(b1-2)[Gal(b1-4)GlcNAc(b1-6)]Man(a1-6)]Man(b1-4)GlcNAc(b1-4)GlcNAc
How it was run: as §1

[14] = target: Gal(b1-4)GlcNAc(b1-3)Gal(b1-4)GlcNAc(b1-2)Man(a1-3)[Gal(b1-4)GlcNAc(b1-3)Gal(b1-4)GlcNAc(b1-2)Man(a1-6)]Man(b1-4)GlcNAc(b1-4)GlcNAc
How it was run: as §1

[15] = target: Gal(b1-4)GlcNAc(b1-3)Gal(b1-4)GlcNAc(b1-2)Man(a1-3)[Gal(b1-4)GlcNAc(b1-3)Gal(b1-4)GlcNAc(b1-2)Man(a1-6)]Man(b1-4)GlcNAc(b1-4)[Fuc(a1-6)]GlcNAc
How it was run: as §1

[16] = target: Gal(b1-4)GlcNAc(b1-3)Gal(b1-4)GlcNAc(b1-3)Gal(b1-4)GlcNAc(b1-3)Gal(b1-4)GlcNAc(b1-2)Man(a1-3)[Gal(b1-4)GlcNAc(b1-3)Gal(b1-4)GlcNAc(b1-3)Gal(b1-4)GlcNAc(b1-3)Gal(b1-4)GlcNAc(b1-2)Man(a1-6)]Man(b1-4)GlcNAc(b1-4)[Fuc(a1-6)]GlcNAc
How it was run: as §1

[17] = target: Gal(b1-4)GlcNAc(b1-3)Gal(b1-4)GlcNAc(b1-3)Gal(b1-4)GlcNAc(b1-3)Gal(b1-4)GlcNAc(b1-3)Gal(b1-4)GlcNAc(b1-2)Man(a1-3)[Gal(b1-4)GlcNAc(b1-3)Gal(b1-4)GlcNAc(b1-3)Gal(b1-4)GlcNAc(b1-3)Gal(b1-4)GlcNAc(b1-3)Gal(b1-4)GlcNAc(b1-2)Man(a1-6)]Man(b1-4)GlcNAc(b1-4)GlcNAc
How it was run: as §1

[18] = target: Gal(b1-4)GlcNAc(b1-3)Gal(b1-4)GlcNAc(b1-3)Gal(b1-4)GlcNAc(b1-3)Gal(b1-4)GlcNAc(b1-3)Gal(b1-4)GlcNAc(b1-2)[Gal(b1-4)GlcNAc(b1-3)Gal(b1-4)GlcNAc(b1-3)Gal(b1-4)GlcNAc(b1-3)Gal(b1-4)GlcNAc(b1-3)Gal(b1-4)GlcNAc(b1-6)]Man(a1-6)[Gal(b1-4)GlcNAc(b1-3)Gal(b1-4)GlcNAc(b1-3)Gal(b1-4)GlcNAc(b1-3)Gal(b1-4)GlcNAc(b1-3)Gal(b1-4)GlcNAc(b1-2)Man(a1-3)]Man(b1-4)GlcNAc(b1-4)[Fuc(a1-6)]GlcNAc
How it was run: as §1

[19] = target: Gal(b1-4)GlcNAc(b1-3)Gal(b1-4)GlcNAc(b1-3)Gal(b1-4)GlcNAc(b1-3)Gal(b1-4)GlcNAc(b1-3)Gal(b1-4)GlcNAc(b1-3)Gal(b1-4)GlcNAc(b1-2)Man(a1-3)[Gal(b1-4)GlcNAc(b1-3)Gal(b1-4)GlcNAc(b1-3)Gal(b1-4)GlcNAc(b1-3)Gal(b1-4)GlcNAc(b1-3)Gal(b1-4)GlcNAc(b1-3)Gal(b1-4)GlcNAc(b1-2)Man(a1-6)]Man(b1-4)GlcNAc(b1-4)GlcNAc
How it was run: as §1

Gal3S(b1-4)Glc = target: Gal3S(b1-4)Glc
How it was run: as §1

GalNAc3S(b1-4)GlcNAc = target: GalNAc3S(b1-4)GlcNAc
How it was run: as §1

[20] = target: GalNAc3S(b1-4)[Fuc(a1-3)]GlcNAc
How it was run: as §1

GalNAc4S6S(b1-4)GlcNAc = target: GalNAc4S6S(b1-4)GlcNAc
How it was run: as §1

B1: GS13599A-bth-520-23-520 (Bacteroides thetaiotaomicron) (protein)
chain: SEDTMDRINKDHDHTTSVASRFILADVITSTAFSNASGDINTYASSYIEYEVGVDNQLYYAEVRENEPSSSSTFNNSWNGIYSSLKNARIIIDQCGEGGRDHGNDVTRGMAEVMAAYNCALIADFFGDAPCSQAALVDEKGSPVYMTPKMDTQQEIYTQIISYLDDAIANLQKEDLADVTEQDFLYAGDADKWLKFAYGLKARYTMRLINRSSNKSADYEKVLDYVSKSFTSADDQAAFDIYDSNNINPFYGFYNSRAGFGASTSLGTKLLAYNDPRANRAFFTPIVDKKRSQVAANDPSLVPAPNGSPDQSTSKYGISAFVYAKTAPTLLMSYHELMFLKAEALCRLNRDAEDALKEAVVAGLLNAENSISIAIKELGSGLNTNSSEVITETSAGKYFDDVVKAKYAANPLQETMIQKYLAMWGASGEATETYNDFRRMKGLNENFITLTNPNNSSKFPLRYPYGNSDTAANPEVKAAYGNGDYVYSEPVWWAGGSR
[1]
  glycan array binding signal (z-score): 0.741
[2]
  glycan array binding signal (z-score): -0.841
[3]
  glycan array binding signal (z-score): 2.4
[4]
  glycan array binding signal (z-score): 0.206
[5]
  glycan array binding signal (z-score): -0.474
[6]
  glycan array binding signal (z-score): -0.234
[7]
  glycan array binding signal (z-score): -1.38
[8]
  glycan array binding signal (z-score): 0.474
[9]
  glycan array binding signal (z-score): -0.479
Gal(a1-3)Gal(b1-3)GlcNAc
  glycan array binding signal (z-score): -0.349
Gal(a1-3)GalNAc
  glycan array binding signal (z-score): -1.08
[10]
  glycan array binding signal (z-score): 0.206
[11]
  glycan array binding signal (z-score): 2.93
Gal(b1-4)Glc
  glycan array binding signal (z-score): -0.435
[12]
  glycan array binding signal (z-score): -1.2
Gal(b1-4)GlcNAc(b1-2)Man
  glycan array binding signal (z-score): 2.44
[13]
  glycan array binding signal (z-score): -0.453
[14]
  glycan array binding signal (z-score): 3.32
[15]
  glycan array binding signal (z-score): 1.38
[16]
  glycan array binding signal (z-score): 2.46
[17]
  glycan array binding signal (z-score): 3.9
[18]
  glycan array binding signal (z-score): 7.02
[19]
  glycan array binding signal (z-score): 0.294
Gal3S(b1-4)Glc
  glycan array binding signal (z-score): 3.17
GalNAc3S(b1-4)GlcNAc
  glycan array binding signal (z-score): 0.897
[20]
  glycan array binding signal (z-score): 2.41
GalNAc4S6S(b1-4)GlcNAc
  glycan array binding signal (z-score): -1.28

From the supplement of paper PMC8728848
